Assay results published in PubChem BioAssay (NCATS).
Inconclusive results are not listed. Calls of active or inactive are those of the source. Calls follow the shape of the dose curve; as a rule, active = well fitted cell-killing curve with a large enough effect; inconclusive = small, poorly fitted or top-dose-only effect; inactive = flat fitted curve, though single readings scatter.

assay: Cell Viability - LYMP1-003 - Assay at 24 hr (AID 963); conditions: LYMP1-003 lymphoblastoid cell viability; series mostly up to 92.2 µM; viability change, negative = cytotoxic: at the top concentration;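 also: plate controls were DMSO only for no effect and tetraoctylammonium bromide positive control for full effect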
How it was run: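 Concentration-response qHTS: ATP loss measured by CellTiter-Glo luminescence after 24 h compound exposure at 37 C. Cells were LYMP1-003 human lymphoblastoid, 2500 per well. AC50 derived via standard Hill equation modeling.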

| Structure (SMILES) | viability change, negative = cytotoxic |
| --- | --- |
| NC(=Nc1ccccc1)Nc1ccccc1 | -3.17% (inactive) |
| COc1cc(Cc2cnc(N)nc2N)cc(OC)c1OC | 0.026% (inactive) |
| CCCCNC(=O)NS(=O)(=O)c1ccc(C)cc1 | -3.66% (inactive) |
| CCCCOCCOCCOCc1cc2c(cc1CCC)OCO2 | 2.18% (inactive) |
| COc1ccc(CN(CCN(C)C)c2ccccn2)cc1 | -11.4% (inactive) |
| O=c1[nH]c(=O)n([C@H]2C[C@H](O)[C@@H](CO)O2)cc1Br | -4.13% (inactive) |

assay: Cell Viability - LYMP1-003 - Assay at 40 hr (AID 964); conditions: LYMP1-003 lymphoblastoid viability; series mostly up to 92.2 µM; activity change, negative = cytotoxic: at the top concentration; also: % is scaled to controls: 0 for no effect and ±100 for the full control effect; nearly all actives have a fitted effect of over 60% in size
How it was run: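 Viability is taken as cellular ATP, read by CellTiter-Glo luminescence after 40 h of compound exposure at 37 C. Cells: human lymphoblastoid line LYMP1-003 at 2500/well; AC50 values derived by Hill-equation fitting of concentration-response data.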

| Structure (SMILES) | activity change, negative = cytotoxic |
| --- | --- |
| NC(=Nc1ccccc1)Nc1ccccc1 | -17.2% (inactive) |
| COc1cc(Cc2cnc(N)nc2N)cc(OC)c1OC | -6.57% (inactive) |
| CCCCNC(=O)NS(=O)(=O)c1ccc(C)cc1 | -6.86% (inactive) |
| CCCCOCCOCCOCc1cc2c(cc1CCC)OCO2 | -1.41% (inactive) |
| COc1ccc(CN(CCN(C)C)c2ccccn2)cc1 | -10.5% (inactive) |
| O=c1[nH]c(=O)n([C@H]2C[C@H](O)[C@@H](CO)O2)cc1Br | -18.8% (inactive) |
